Shown are actives, neighbours in structure and some others; about 4.6% of the full set was active somewhere.
TIM10 inh = inhibits growth of TIM10 yeast strain; S. cerevisiae TIM10 strain growth, BacTiter-Glo luminescence, 24 h; inhibition, % at 10 µM; 330,000 tested, 1.4% active; AID 463195;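 active means inhibition of 40% or more at the single tested concentration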;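 further: wild-type TIM10 isogenic control strain grown at permissive 25 °C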
tim23-1 inh = tim23-1 yeast growth inhibition. S. cerevisiae tim23-1 growth, BacTiter-Glo luminescence, 24 h. inhibition, % at 20 µM. 330,000 tested, 1.3% active;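 active means growth inhibition of the mutant yeast at or above 50%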;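 further: temperature-sensitive mutant grown at 25 °C; plate controls were DMSO-treated mutant yeast for no effect and medium wells lacking yeast for full effect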
SKKanGAS inh = SKKanGAS growth inhibition; S. pyogenes SKKanGAS, kanamycin growth, BacTiter-Glo, 6 h; inhibition, % at 7.5 µM; 300,000 tested, 1.3% active;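 active means mean replicate score, as percent of positive control median, at least 50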;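 further: strain carries kanamycin resistance gene driven by streptokinase promoter and grows in 40 µg/ml kanamycin; loss of luminescence reflects streptokinase promoter inhibition or plain growth inhibition; 0% = median of DMSO wells and 100% = positive control at its reference dose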
NLRP3 yeast inh = blocks the NALP3 inflammasome reconstituted in yeast | Yeast reconstituted NLRP3/ASC/caspase-1, beta-gal luminescence, 24 h | inhibition, % at 10 µM | 330,000 tested, 0.39% active | AID 2825;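 active means inhibition of 50% or more; inactive means inhibition below 50%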;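 further: plate controls were induced DMSO wells for no effect and uninduced yeast grown without galactose for full effect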
tim10-1 inh = tim10-1 yeast growth inhibition; 330,000 tested, 2.2% active; inhibition, % at 20 µM; S. cerevisiae tim10-1 ts strain growth, BacTiter-Glo, 24 h; AID 463190;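 active means inhibition of at least 40%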;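 further: mutant grown at 25 °C; 0% = DMSO wells with yeast and 100% = wells holding no yeast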
tim23-1 conf = tim23-1 yeast growth inhibition, confirmed. shares compounds with tim23-1 inh. S. cerevisiae tim23-1 growth, BacTiter-Glo luminescence, 24 h. inhibition, % at 20 µM. 4,400 tested, 83% active;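 active means inhibition above about 39% in either of two replicate wells at 20 µM, limit read from the data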;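 further: temperature-sensitive tim23-1 mutant grown at 25 °C; 0% = DMSO wells with yeast and 100% = medium wells without yeast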
The depositor's hits bear a star; . = no result given.

SMILES	TIM10 inh	tim23-1 inh	SKKanGAS inh	NLRP3 yeast inh	tim10-1 inh	tim23-1 conf
Cc1cc(C)n2nc(C(=O)N3CCCC(N4CCN(c5ccccc5C)CC4)C3)cc2n1 (centres undefined)	17	12	-4	16	7	.
O=c1[nH]c(-c2ccco2)nc2sc3c(c12)CCCC3	28	50*	5	4	32	48*
C/C(=N\Nc1ccc([N+](=O)[O-])cc1)c1cccc(N)c1	4	26	4	33	-24	.
Oc1ccccc1C1NN=C(c2ccccc2)S1 (centres undefined)	28	58*	9	32	14	54*
O=C(O)/C=C\C(=O)Nc1ccc(Oc2ccc(Br)cc2)cc1	1	53*	3	31	7	15
COc1ccc(OC)c(NC(=O)Nc2ccc(Cl)cc2)c1	28	69*	6	33	34	67*
CCc1nc2oc3ccc(C)cc3c(=O)c2cc1C(=O)OC	.	.	-4	.	.	.
Cc1ccnn1CCC(=O)O	-22	6	-6	-1	-3	.
O=C(Nc1ccc2oc(-c3ccccc3)nc2c1)c1ccncc1	18	65*	-18	27	-10	67*
COc1ccc(Cl)cc1NC(=O)COC(=O)C1=NNC(=O)CC1	4	-8	.	-1	-7	.
CCN(CC)CCNC(=O)c1ccc(CS(=O)(=O)c2ccccc2C)o1	7	1	4	16	-8	.
CC(C)c1ccc(N(CCc2ccccn2)C(=O)C(C)(C)C)cc1	27	24	4	10	19	.
C[C@H](CO)N1C[C@H](C)[C@H](CN(C)S(=O)(=O)c2ccccc2)Oc2c(NS(C)(=O)=O)cccc2C1=O	-2	-1	.	5	-7	.
CCCCN(C(=O)c1ccc2c(c1)OCCO2)c1c(N)n(CCCC)c(=O)[nH]c1=O	14	59*	-10	10	27	57*
O=C(Nc1ccc(Cl)cc1)[C@@H]1[C@@H]2C(=O)N(c3ccc(Cl)cc3)C(=O)[C@@H]2[C@H]2C=CC=NN21	-23	17	7	-12	18	.
Cc1ccc(NC(=O)Nc2ccc(F)c(Cl)c2)cc1	-31	-5	-1	23	-22	.
CCN(CC)c1nc(-c2ccccc2)nc2ccccc12	32	51*	-3	18	27	43*
Cc1cccc(OCC(=O)NCCCNC(=O)c2ccncc2)c1	0	9	-8	17	1	.
COc1ccccc1C(=O)Oc1ccc2ccc(=O)oc2c1	36	69*	-2	11	18	52*
O=C(O)Cc1sc(NC2CCCCC2)nc1-c1ccc(Cl)cc1	13	12	3	3	-3	.
Cc1ccc2c(c1)C(=O)C(=O)N2Cc1ccccc1	12	73*	.	15	17	62*
CC1CCCC(NS(=O)(=O)c2cc(Br)cnc2N)C1C (centres undefined)	28	55*	0	9	38	45*
O=C(NC(=S)NCCc1ccccc1)c1ccccc1F	33	51*	-7	-16	35	44*
Cc1cccc(C(=O)Nc2ccc(C(=O)/C=C/c3cccnc3)cc2)c1	.	.	4	.	.	.
COc1ccc(C(=O)NC(=S)N(C)C2CCCCC2)cc1	6	41	.	30	24	.
SMILES	TIM10 inh	tim23-1 inh	SKKanGAS inh	NLRP3 yeast inh	tim10-1 inh	tim23-1 conf
C=CCNc1nc(N)c([N+](=O)[O-])c(N2CCCCCC2)n1	21	40	21	33	9	.
O=C(COC(=O)COc1ccc(Cl)cc1)NCc1cccs1	-30	13	-10	13	7	.
COC(=O)[C@]1(C)N[C@H](CN(C)C(=O)NC(C)C)[C@@H]2C(=O)N(C)C(=O)[C@@H]21	-7	-7	.	10	-14	.
O=C(NCCc1ccccc1)c1c(O)c2ccccc2[nH]c1=O	3	31	1	23	-43	.
COc1ccc(-c2nc(-c3cccc(C)c3)nc(N3CCN(C)CC3)c2C#N)cc1	36	59*	1	24	30	44*
c1ccc2cc(OCc3nc4ccccc4[nH]3)ccc2c1	27	52*	14	44	22	30
CCCCC(=O)NC(c1ccc(C(C)C)cc1)c1ccc2cccnc2c1O (centres undefined)	-23	58*	88*	21	-20	59*
Cc1ccc(N=Cc2cc(Cl)cc(Cl)c2O)nc1	10	66*	-1	5	8	76*
COc1ccc(/C=c2\sc3nc(=O)c(C)nn3c2=O)c(OC)c1	8	53*	-2	18	31	39*
